Some structures have more than one record in an assay (separate samples or runs), and their calls can disagree. Activity calls are given as the source filed them. Rule for the calls: active = hit-call score of the fitted dose curve at least 0.9, where 1 is the maximum; inactive = score below 0.9.
Key:
[1] = BSK_CASM3C_SRB: Viability Assessment in the BioMAP Diversity Plus: CASM3C Assay (AID 2283050); conditions: primary human coronary artery smooth muscle cells;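 note: cells exposed to compound for 24 h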
[2] = read-out: Thrombomodulin, THBD (gene 7056); test: BSK_CASM3C_Thrombomodulin: BioMAP Diversity Plus: CASM3C Assay for Thrombomodulin Biomarker Activity (AID 2283051); conditions: primary human coronary artery smooth muscle cells; actives raise or lower the signal;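 note: thrombomodulin protein level measured by ELISA 24 h after dosing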
[3] = read-out: Tissue Factor, F3 (gene 2152); test: BSK_CASM3C_TissueFactor: BioMAP Diversity Plus: CASM3C Assay for Tissue Factor Biomarker Activity (AID 2283052); conditions: primary human coronary artery smooth muscle cells; actives raise or lower the signal;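 note: cell surface tissue factor protein level read by ELISA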
[4] = read-out: Interferon-gamma inducible Protein 10 (IP10), CXCL10 (gene 3627); test: BSK_hDFCGF_IP10: BioMAP Diversity Plus: hDFCGF Assay for Interferon-gamma inducible Protein 10 (IP10) Biomarker Activity (AID 2283053); conditions: primary human foreskin fibroblasts; actives raise or lower the signal
Method in brief: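 Primary human foreskin fibroblasts exposed to chemicals for 24 h. IP-10 measured by ELISA; changes fitted bidirectionally against DMSO baseline.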

[5] = read-out: Urokinase-type plasminogen activator receptor (uPAR), PLAUR (gene 5329); test: BSK_CASM3C_uPAR: BioMAP Diversity Plus: CASM3C Assay for Urokinase-type plasminogen activator receptor (uPAR) Biomarker Activity (AID 2283054); conditions: primary human coronary artery smooth muscle cells; actives raise or lower the signal;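 note: cell-surface uPAR protein level quantified by ELISA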
[6] = read-out: Vascular cell adhesion molecule 1 (VCAM1), VCAM1 (gene 7412); test: BSK_CASM3C_VCAM1: BioMAP Diversity Plus: CASM3C Assay for Vascular cell adhesion molecule 1 (VCAM1) Biomarker Activity (AID 2283055); conditions: primary human coronary artery smooth muscle cells; actives raise or lower the signal;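 note: VCAM-1 protein level quantified by ELISA on the cells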
[7] = read-out: Collagen III, COL3A1 (gene 1281); test: BSK_hDFCGF_CollagenIII: BioMAP Diversity Plus: hDFCGF Assay for Collagen III Biomarker Activity (AID 2283056); conditions: primary human foreskin fibroblasts; actives raise or lower the signal
Method in brief: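 ELISA readout of Collagen III in human dermal (foreskin) fibroblasts, taken 24 h post-treatment. Gain or loss relative to DMSO vehicle fitted in both directions.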

[8] = read-out: Epidermal growth factor receptor (EGFR), EGFR (gene 1956); test: BSK_hDFCGF_EGFR: BioMAP Diversity Plus: hDFCGF Assay for Epidermal growth factor receptor (EGFR) Biomarker Activity (AID 2283057); conditions: primary human foreskin fibroblasts; actives raise or lower the signal
Method in brief: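 Primary human foreskin fibroblasts (hDFCGF system), sampled 24 h after dosing; EGFR quantified by ELISA. Bidirectional fit relative to DMSO baseline; SRB total-protein staining in parallel cultures for cytotoxicity.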

[9] = read-out: Interleukin-8 (IL8), CXCL8 (gene 3576); test: BSK_hDFCGF_IL8: BioMAP Diversity Plus: hDFCGF Assay for Interleukin-8 (IL8) Biomarker Activity (AID 2283058); conditions: primary human foreskin fibroblasts; actives raise or lower the signal
Method in brief: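 IL-8 levels read by ELISA at 24 hours after dosing human skin fibroblast cultures. Parallel SRB staining assessed overt cytotoxicity, and gain or loss of signal was fitted against DMSO control.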

[10] = BSK_hDFCGF_Proliferation: Cell Proliferation Assessment in the BioMAP Diversity Plus: hDFCGF Assay (AID 2283059); conditions: primary human foreskin fibroblasts;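 note: curves fitted for both rise and fall of signal versus DMSO baseline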
Method in brief: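 Total protein read at 560 nm after 0.1% SRB staining of TCA-fixed human skin fibroblasts, […]. Activity is fitted in both directions relative to DMSO as baseline.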

Measured: AC50

CC(C)Nc1nc(Cl)nc(NC(C)C)n1
active: [5] 13.6 µM
inactive: all other assays above

CC(C)NC(=O)N1CC(=O)N(c2cc(Cl)cc(Cl)c2)C1=O
active: [7] 0.702 µM
inactive: all other assays above

COP(=S)(OC)Oc1ccc([N+](=O)[O-])c(C)c1
active: [4] 14 µM | [7] 22.7 µM | [10] 24.2 µM
inactive: all other assays above

CC(C)N1C(=O)c2ccccc2NS1(=O)=O
active: [4] 13.4 µM | [7] 0.144 µM
inactive: all other assays above

C=CCOC(=O)C(C)(C)OC(=O)c1cc(-n2c(=O)cc(C(F)(F)F)n(C)c2=O)ccc1Cl
active: [4] 1.2 µM | [5] 0.984 µM | [8] 0.98 µM
inactive: all other assays above

Cn1c(-c2ccccc2)cc(-c2ccccc2)[n+]1C
active: [7] 10.1 µM | [10] 5.37 µM
inactive: all other assays above

CCN(CC)c1nc(C)cc(OP(=S)(OC)OC)n1
active: [2] 20 µM | [4] 20 µM | [10] 20 µM
inactive: all other assays above

COC(=O)N(C(=O)N1CO[C@@]2(C(=O)OC)Cc3cc(Cl)ccc3C2=N1)c1ccc(OC(F)(F)F)cc1
active: [4] 13.5 µM | [10] 7.63 µM
inactive: all other assays above

CCOP(=S)(OCC)Oc1nc(Cl)n(C(C)C)n1
active: [4] 26.7 µM
inactive: all other assays above

Clc1nc(Cl)nc(Nc2ccccc2Cl)n1
active: [4] 32 µM | [10] 27.8 µM
inactive: all other assays above

CN/C(=N\[N+](=O)[O-])NCc1cnc(Cl)s1
inactive: all assays above

O=C(Nc1ccccc1-c1ccc(Cl)cc1)c1cccnc1Cl
inactive: all assays above

CCCC(=NOCC)C1=C(O)CC(CC(C)SCC)CC1=O (stereo unspecified)
inactive: all assays above

CC1(C)CON(Cc2ccccc2Cl)C1=O
inactive: all assays above

Nc1cnn(-c2ccccc2)c(=O)c1Cl
inactive: all assays above

CN=C=S
active: [4] 16.6 µM | [8] 5.42 µM
inactive: all other assays above

CCN(CC)C(=O)C(C)Oc1cccc2ccccc12 (stereo unspecified)
active: [2] 0.148 µM | [4] 3.97 µM | [7] 0.148 µM
inactive: all other assays above

CCOc1cc(C(C)(C)C)ccc1C1COC(c2c(F)cccc2F)=N1 (stereo unspecified)
inactive: [3] | [6]
active: [1] 25 µM | [2] 22.8 µM | [4] 20 µM | [5] 5.08 µM | [7] 5.45 µM | [8] 11.8 µM | [9] 20.4 µM | [10] 6.95 µM

COP(=O)(OC)O/C(C)=C/C(=O)N(C)C
inactive: all assays above

Cc1cc(C)nc(Nc2ccccc2)n1
inactive: all assays above

N#CN=C1SCCN1Cc1ccc(Cl)nc1
inactive: all assays above

Cc1c(COC(=O)[C@@H]2[C@H](/C=C(\Cl)C(F)(F)F)C2(C)C)cccc1-c1ccccc1
active: [2] 18.1 µM | [10] 16.9 µM
inactive: all other assays above

COCC(C)N(C(=O)CCl)c1c(C)csc1C (stereo unspecified)
inactive: [1] | [2] | [3] | [4] | [5] | [6] | [7] | [8] | [9] | [10]
active: [10] 14.3 µM

O=C(O)c1c(Cl)ccc2cc(Cl)cnc12
inactive: all assays above

CNC(=O)Oc1cccc2ccccc12
active: [10] 13.9 µM
inactive: all other assays above

CCCCC(C#N)(Cn1cncn1)c1ccc(Cl)cc1 (stereo unspecified)
active: [5] 1.12 µM
inactive: all other assays above

COCc1cnc(C2=NC(C)(C(C)C)C(=O)N2)c(C(=O)O)c1 (stereo unspecified)
inactive: all assays above

COC(=O)NC(=S)Nc1ccccc1NC(=S)NC(=O)OC
active: [10] 29.8 µM
inactive: all other assays above

CO/N=C(/C1=NOCCO1)c1ccccc1Oc1ncnc(Oc2ccccc2Cl)c1F
active: [10] 26.7 µM
inactive: all other assays above

CSC(=O)c1c(C(F)F)nc(C(F)(F)F)c(C(=O)SC)c1CC(C)C
active: [2] 20 µM | [4] 25.5 µM | [10] 30.6 µM
inactive: all other assays above

O=c1n(Cl)c(=O)n(Cl)c(=O)n1Cl
active: [2] 12.7 µM | [4] 20 µM
inactive: all other assays above

CCCCC(O)(Cn1cncn1)c1ccc(Cl)cc1Cl (stereo unspecified)
active: [4] 32.9 µM | [7] 29.9 µM | [10] 22.9 µM
inactive: all other assays above

CC(C)C1(C)N=C(c2ncccc2C(=O)O)NC1=O (stereo unspecified)
inactive: all assays above

CCNC(=O)NC(=O)C(C#N)=NOC
active: [2] 15.9 µM
inactive: all other assays above

COC(=O)NS(=O)(=O)c1ccc(N)cc1
inactive: all assays above

O=P(O)(O)CCCl
inactive: all assays above
